An excerpt weighted towards active compounds, which were near 5.3% of everything screened.
SUMO Mot1 rescue: blocks SUMOylation pathway, rescuing yeast Mot1-301 growth | S. cerevisiae Mot1-301 growth rescue, ATP luminescence, 38.5C; percent above DMSO median, 100 means doubled | growth rescue, % at 18.8 µM | 320,000 tested, 1% active | AID 2716;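 active means every valid replicate shows activation above 250% relative to neutral control wells; inactive means the rest, any valid replicate at or below 250%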;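 further: OY570 slx delta 5 strain wells were the positive control but not used for scaling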
PfM18AAP inh: blocks P. falciparum M18 aspartyl aminopeptidase; 290,000 tested, 1.2% active; inhibition, % at 7.35 µM; recombinant PfM18AAP, H-Glu-NHMec fluorogenic cleavage;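 active means inhibition above the campaign mean inhibition over all tested compounds plus 3 SD, cut at about 28% in these data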;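 further: 0% = plate median of test compound wells and 100% = 2 mM ZnCl2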
HIF act: HIF pathway transcriptional activation. U2OS HRE-luciferase reporter, luminescence; normalized: DMSO 0%, desferrioxamine 100%. activation, % at 7.5 µM (by protocol). 300,000 tested, 0.32% active;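 active means mean activation of at least 10% of the iron chelator positive control signal, with at least half of replicates also reaching 10%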
ALR inh: inhibitors of human sulfhydryl oxidase ALR | P55789 | purified ALR, DTT oxidation, H2O2 HRP-luminol luminescence | inhibition, % (no concentration beside the values) | 290,000 tested, 3.8% active;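 active means mean replicate inhibition above about 79%, with every replicate also reaching it, limit read from the data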
Target sequence (P55789 whole entry, looked up): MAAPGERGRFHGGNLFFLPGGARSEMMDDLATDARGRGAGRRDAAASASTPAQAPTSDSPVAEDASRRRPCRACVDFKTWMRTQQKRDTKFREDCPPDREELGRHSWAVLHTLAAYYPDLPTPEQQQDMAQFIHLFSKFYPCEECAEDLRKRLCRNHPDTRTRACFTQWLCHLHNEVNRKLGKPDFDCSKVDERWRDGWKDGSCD
An asterisk follows results filed as active; ? = inconclusive; . = not tested or not shown.

SMILES | SUMO Mot1 rescue | PfM18AAP inh | HIF act | ALR inh
COc1ccc(NC2CCCN(C(=O)CSc3ccncc3)C2)cc1 (centres undefined) | 0 | 9 | 0 | 99*
CCN(CC)CCCCN1c2ccccc2Sc2ccccc21 | -14 | 7 | -2 | 99*
O=C(Cc1csc(N2CCOCC2)n1)N/N=C/c1ccc(Cl)cc1Cl | 7 | 1 | 0 | -3
COc1ccc2cc(CN(Cc3ccco3)C(c3nnnn3C3CCCCC3)C(C)C)c(=O)[nH]c2c1 (centres undefined) | -3 | 13 | 0 | 4
Cc1cc(N(CCO)CCO)ccc1N=Nc1cc(F)ccc1F | 8 | 4 | 4 | 99*
CCN1/C(=C/c2ccc3cc(C)ccc3[n+]2CC)Sc2ccc3sccc3c21 | 158 | . | 1 | -1
CC(=O)Nc1ccc(NC(=O)CSc2ncc(C(=O)Nc3ccccc3)c(=O)n2C)cc1 | 14 | . | -14 | 99*
Oc1c(Br)cc(Br)cc1/C=N/c1nccs1 | 131 | . | . | 1
CN1/C(=C\C(=O)COC(=O)c2nccnc2N)C(C)(C)c2ccccc21 | 7 | . | 0 | -13
COc1ccccc1N1CCN(C2CCCN(Cc3cc(F)cc(F)c3)C2)CC1 (centres undefined) | 11 | 2 | 3 | 8
O=C(Nc1scc(-c2ccc(F)cc2)c1C(=O)O)c1ccco1 | . | 18 | 1 | 88*
O=C(CCCSc1nc2ccccc2[nH]1)Nc1nnc(C2CC2)s1 | 2 | -6 | 0 | -8
CC1CCN(C(=O)c2cc(N3C(=O)C4C5CCC(C5)C4C3=O)ccc2Cl)CC1 (centres undefined) | -24 | 0 | 0 | -8
O=C1CSC(c2ccccc2)N1c1cccnc1 (centres undefined) | 7 | 2 | 0 | 93*
CCNC(=O)C1CCCN1C(=O)C(CCCN=C(N)N)NC(=O)C(CC(C)C)NC(=O)C(Cc1cn(Cc2ccccc2)cn1)NC(=O)C(Cc1ccc(O)cc1)NC(=O)C(CO)NC(=O)C(Cc1c[nH]c2ccccc12)NC(=O)C(Cc1cnc[nH]1)NC(=O)C1CCC(=O)N1 (centres undefined) | 14 | 1 | 0 | -3
CCn1c(=O)c2c(nc(SCC(=O)NC3CCCC3)n2C)n(C)c1=O | 8 | 0 | -1 | 3
Cc1ccc(-n2c(C)nnc2SC(C)C(=O)N2CCCC2)cc1 (centres undefined) | 285* | -4 | 3 | -2
Cc1noc(NS(=O)(=O)c2ccc(NC(=O)/C=C/c3ccc(C(C)C)cc3)cc2)c1C | -23 | 2 | 0 | 14
CCC(=O)c1ccc(N2CCC(C)CC2)c(F)c1 | 1 | 7 | 3 | -4
Cc1nnc(SCc2cnc(-c3ccc(C(C)C)cc3)s2)n1C | -26 | 1 | . | 98*
CCOC(=O)Cc1nn(CC)c(=O)c2ccccc12 | 6 | 7 | 90* | 1
N#Cc1ccccc1CN1C(=O)S/C(=C/c2cccn2-c2ccc(C(=O)O)cc2)C1=O | -19 | -6 | -1 | 98*
CCCn1cnc2cc(NCc3ccccc3O)ccc21 | 12 | -1 | 1 | 99*
O=C(NNc1ccc(O)cc1)c1ccc(Br)cc1 | 6 | 9 | 0 | 99*
Cn1cc(-c2cc(C(=O)O)on2)cn1 | -17 | -3 | 0 | 4
SMILES | SUMO Mot1 rescue | PfM18AAP inh | HIF act | ALR inh
Cc1ccc(NC(=O)CSc2nnc(C)c(=O)n2N)cc1 | 140 | -9 | -1 | 5
Oc1ccc2ccccc2c1/C=N/Nc1nnc(-c2ncc[nH]2)c2ccccc12 | 46 | 7 | 82* | -3
CCOC(=O)C(C)On1c(-c2ccc(Cl)cc2)nc2ccc([N+](=O)[O-])cc21 (centres undefined) | 12 | -13 | 3 | -2
CCn1cnc2cc(NCc3cccs3)ccc21 | -17 | 9 | 1 | ?
CCN1C(=O)/C(=C2/C=Cc3cc(C)ccc3N2CC)N(C)C1=S | -29 | 3 | -1 | 57
Cc1ccc(Cn2nc(C)c(NC(=O)CSc3nc4c(c(C(F)(F)F)n3)CCc3ccccc3-4)c2C)cc1 | 0 | -4 | 0 | .
CCOC(=O)CSCC(=O)Nc1cc(C)ccc1C | -15 | 8 | 0 | 98*
O=c1[nH]c2ccc(NC(=S)Nc3ccc(F)cc3)cc2[nH]1 | -1 | 9 | 0 | 90*
O=C(CCSc1nc2ccccc2s1)N/N=C/c1c(O)ccc2ccccc12 | 9 | 0 | 11* | -10
CCc1ccc(NC(=O)NCc2cccnc2)cc1 | -19 | -3 | 0 | -20
CC(C(Sc1ccccc1N)c1ccccc1)[N+](=O)[O-] (centres undefined) | 747* | 31* | 4 | ?
CCOC(=O)Cc1csc(NC(=O)Cc2ccc([N+](=O)[O-])cc2)n1 | -3 | 2 | -2 | 98*
